ELG1 repair inh: qHTS screen for small molecules that inhibit ELG1-dependent DNA repair in human embryonic kidney (HEK293T) cells expressing luciferase-tagged ELG1. Potency, µM (highest dose often 46.1 µM), for inactives: top-dose activity change, negative = inhibition, most hits filed as inhibitors. HEK293T ELG1-luciferase reporter, luminescence, 16 h; DNA damage induced by 5-fluorouridine. AID 504467, 2011. 330,000 tested, 2.3% active; note: % is set by controls: 0 for no effect and ±100 for the full control effect; nearly all actives have a fitted effect of over 55% in size
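In this reporter screen, reduction of luminescence relative to DMSO vehicle indicated activity. Compounds and 5-fluorouridine were added together to 2,000 cells per well, incubated for 16 hr at 37 °C, then developed with ONE-Glo.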
MCF10A rerep: A quantitative high throughput screen for small molecules that induce DNA re-replication in MCF 10a normal breast cells. MCF 10A DNA re-replication, Hoechst nuclear intensity, 48 h. Potency, µM (titrated, usually from 46.1 µM), for inactives: top-dose activity, positive = re-replication, hits mostly activators. 350,000 tested, 2.9% active. AID 624296, 2012; note: % of control where 0% means no effect; nearly all actives have a fitted effect of over 50% in size
SW480 rereplic: A quantitative high throughput screen for small molecules that induce DNA re-replication in SW480 colon adenocarcinoma cells; SW480 DNA re-replication, Hoechst DNA content imaging, 48 h; Potency, µM (highest dose often 46.1 µM), without a hit: at the top dose re-replication activation, most hits filed as activators; 340,000 tested, 1.8% active; AID 624297, 2012; note: % of control where 0% means no effect; nearly all actives have a fitted effect of over 55% in size
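Quantitative HTS format with DMSO vehicle controls; 48 hr drug incubation at 37 C, then 40 min Hoechst staining and scanning imager measurement at 405 nm excitation.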
RORg inh: qHTS for inhibitors of ROR gamma transcriptional activity; AID 2551, 2010; Nuclear receptor ROR-gamma (Mus musculus), P51450; Potency, µM (titrated, usually from 53.6 µM), without a hit: at the highest dose activity change, negative = inhibition, actives largely listed as inhibitors; 310,000 tested, 5.4% active; Drosophila S2 Gal4-RORgamma UAS-luciferase reporter, 20 h; note: % is set by controls: 0 for no effect and ±100 for the full control effect; nearly all actives have a fitted effect of over 60% in size
Target sequence (P51450 whole entry, looked up, the tested form may be a part): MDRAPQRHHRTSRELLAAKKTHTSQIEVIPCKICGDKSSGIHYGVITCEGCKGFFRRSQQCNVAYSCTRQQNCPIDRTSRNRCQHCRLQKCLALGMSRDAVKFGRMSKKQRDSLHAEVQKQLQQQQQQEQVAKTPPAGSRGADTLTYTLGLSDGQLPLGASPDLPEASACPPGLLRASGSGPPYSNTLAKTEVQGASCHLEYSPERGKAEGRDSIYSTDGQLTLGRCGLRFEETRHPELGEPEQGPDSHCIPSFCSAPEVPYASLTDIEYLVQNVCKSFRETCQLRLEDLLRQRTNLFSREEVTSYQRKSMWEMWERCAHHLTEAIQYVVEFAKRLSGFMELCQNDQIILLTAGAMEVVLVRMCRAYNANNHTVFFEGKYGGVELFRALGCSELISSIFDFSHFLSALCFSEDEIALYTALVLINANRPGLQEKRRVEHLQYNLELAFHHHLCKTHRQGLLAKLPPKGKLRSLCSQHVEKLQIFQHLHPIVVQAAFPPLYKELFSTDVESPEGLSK
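Schneider cells (Drosophila), stable Gal4 DBD–ROR gamma + UAS-luc; 1 hr cmpd preincubation; Cu2+ induction 700 uM final; 20 hr ambient; luminescence.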
Gal4-VP16 FLuc: VP16 counterscreen qHTS for inhibitors of ROR gamma transcriptional activity; Potency, µM (series often up to 53.6 µM), inactives show top-dose activity, negative = inhibition, actives largely listed as inhibitors; Drosophila S2 Gal4-VP16 UAS-luciferase, luminescence, 20 h; 310,000 tested, 3.5% active; AID 2546, 2010;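 note: Gal4-VP16 expression switched on by copper sulfate through the metallothionein promoter; % is set by controls: 0 for no effect and ±100 for the full control effect; nearly all actives have a fitted effect of over 50% in size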
Numbers without * were called inactive; [ ] = dose if it differs, or a comment. Only some compounds are listed: those with a hit (about 10% of all), similar ones and a draw of the others. Calls come from the whole dose curve; as a rule, active = well fitted curve in the direction sought with a large enough effect; inconclusive = small, poorly fitted or top-dose-only effect, or another doubt; inactive = no such curve, though single readings can be large; an effect the other way counts as inactive or inconclusive. Potency is the fitted concentration of half-maximal effect.

Screening O=C(COc1ccccc1C(=O)Nc1ccccc1)c1ccc(Br)cc1 returned ELG1 repair inh inconclusive, MCF10A rerep -11%, SW480 rereplic -9%, RORg inh 0% and Gal4-VP16 FLuc -2%.
`COc1ccccc1[C@H]1C(c2ccc(F)cc2)=NN(c2ccccc2)[C@@H]1CO` gave ELG1 repair inh -6%, MCF10A rerep inconclusive, SW480 rereplic 3.7µM*, RORg inh 1% and Gal4-VP16 FLuc -10%.
`CCN(CC)C1CC(=O)N(c2cccc(C)c2)C1=O` (stereo unspecified) gave ELG1 repair inh 8%, RORg inh -142% and Gal4-VP16 FLuc 7.1µM*.
For CC(=O)c1cccc(NC(=O)NC2CCCCCCC2)c1 the results were ELG1 repair inh inconclusive, MCF10A rerep 1%, SW480 rereplic 3%, RORg inh -10% and Gal4-VP16 FLuc -21%.
`CCCCCS(=O)(=O)CCCCCCCCCCn1c(-c2ccc(O)cc2)c(C)c2cc(O)ccc21` gave RORg inh inconclusive and Gal4-VP16 FLuc 20µM*.
COc1ccc(NC(=S)N/N=C/c2cccn2Cc2ccc(F)cc2Cl)cc1 was read as ELG1 repair inh inconclusive, MCF10A rerep inconclusive, SW480 rereplic -4%, RORg inh 0.79µM* and Gal4-VP16 FLuc 2.8µM*.
Screening Cc1ccc2nc(-c3cc(-c4ccccc4)no3)cn2c1 returned ELG1 repair inh inconclusive, MCF10A rerep -2%, SW480 rereplic inconclusive, RORg inh 1.4µM* and Gal4-VP16 FLuc 4µM*.
`CC1CCCCC1NC(=O)Cn1cc([N+](=O)[O-])ccc1=O` (stereo unspecified) gave ELG1 repair inh inconclusive, MCF10A rerep -3% and SW480 rereplic -10%.
`CC(C)C1S/C(=N/N=C/c2cccs2)NC1=O` (stereo unspecified) gave ELG1 repair inh 0%, MCF10A rerep 8%, SW480 rereplic -3%, RORg inh 0.32µM* and Gal4-VP16 FLuc 0.89µM*.
CCOc1ccc(-n2ccnc2SCC(=O)Nc2nnc(C)s2)cc1 was read as ELG1 repair inh -3%, MCF10A rerep -7%, SW480 rereplic 1%, RORg inh -36% and Gal4-VP16 FLuc -4%.
`CCN1CCc2c(OCC(=O)Nc3ccc4c(c3)OCCO4)cccc2C1=O` gave ELG1 repair inh -25%, RORg inh 12% and Gal4-VP16 FLuc -7%.
Screening COc1cccc(/C=N/NC(=O)CCc2c(C)n[nH]c2C)c1O returned ELG1 repair inh inconclusive, MCF10A rerep 11%, SW480 rereplic inconclusive, RORg inh 1.4µM* and Gal4-VP16 FLuc 3.2µM*.
For CC(C)OCCCN1CC(=O)N2[C@@H](Cc3c([nH]c4ccccc34)C2(C)C)C1=O the results were ELG1 repair inh 14%, MCF10A rerep 1%, SW480 rereplic -2%, RORg inh -4% and Gal4-VP16 FLuc 13%.
NS(=O)(=O)c1ccc(CCNC(=O)C2CCN(S(=O)(=O)c3ccccc3)CC2)cc1 was read as ELG1 repair inh -2%, MCF10A rerep -4%, SW480 rereplic -13%, RORg inh 32% and Gal4-VP16 FLuc 2%.
`CCn1c(C)nc2cc(C(=O)NNC(=S)Nc3ccc(C)cc3)ccc21` gave ELG1 repair inh 18%, MCF10A rerep -1%, SW480 rereplic 1%, RORg inh -41% and Gal4-VP16 FLuc inconclusive.
Screening CC(C)CCNC(=O)C(CC(C)C)NC(=O)C1OC1C(=O)O (stereo unspecified) returned RORg inh 3% and Gal4-VP16 FLuc -1%.
For CCCn1c(N)c(N(CCOC)C(=O)CSCC(=O)Nc2ccc(C)cc2)c(=O)[nH]c1=O the results were ELG1 repair inh 6%, MCF10A rerep 0% and SW480 rereplic -8%.
For O=C(/C=C/c1ccc(OCCCF)cc1)Nc1ccnc(-c2ccncc2)n1 the results were ELG1 repair inh inconclusive, MCF10A rerep inconclusive, SW480 rereplic 1%, RORg inh inconclusive and Gal4-VP16 FLuc inconclusive.
CCOC(=O)N1CCN(C(=S)NC(=O)c2ccnn2C)CC1 was read as ELG1 repair inh 9%, MCF10A rerep 7%, SW480 rereplic -2%, RORg inh inconclusive and Gal4-VP16 FLuc 32µM*.
For C/C(=N\N=C1\NC(=O)C(Cc2ccccc2)S1)c1ccccc1 (stereo unspecified) the results were ELG1 repair inh -12%, MCF10A rerep inconclusive, SW480 rereplic -104%, RORg inh 10µM* and Gal4-VP16 FLuc -24%.
CCN(CC)CCN(C(=O)c1ccc(S(=O)(=O)N(C)C2CCCCC2)cc1)c1nc2c(C)cccc2s1 was read as ELG1 repair inh -1%, MCF10A rerep inconclusive, SW480 rereplic 1%, RORg inh 1% and Gal4-VP16 FLuc -5%.
COc1cccc(/C=N/NC(=O)c2cnccn2)c1O was read as ELG1 repair inh 0%, MCF10A rerep 5%, SW480 rereplic 5.2µM*, RORg inh 2.2µM* and Gal4-VP16 FLuc 2.5µM*.
COC(=O)Cn1c(CN2CCc3ccccc3C2)nc2c1c(=O)n(C)c(=O)n2C was read as ELG1 repair inh -14%, MCF10A rerep 0%, SW480 rereplic -9%, RORg inh 6% and Gal4-VP16 FLuc 5.6µM*.
Screening Cc1cccc(N2CCN(C(=O)C3CCN(c4ncnc5c4nc4n5CCCCC4)CC3)CC2C)c1 (stereo unspecified) returned ELG1 repair inh 4.1µM*, MCF10A rerep 15µM*, SW480 rereplic inconclusive, RORg inh inconclusive and Gal4-VP16 FLuc 0%.
`O=C(NCCc1cccs1)c1ccc(Cl)c(Cl)c1` gave ELG1 repair inh inconclusive, MCF10A rerep -1%, SW480 rereplic -2%, RORg inh 29% and Gal4-VP16 FLuc 8%.
`O=C(c1cc2c(s1)CCCC2)N1CCN(CCO)CC1` gave ELG1 repair inh 3%, MCF10A rerep 2% and SW480 rereplic -4%.
`Cc1cc2ncn(CC(C)C)c2cc1C` gave ELG1 repair inh -4%, MCF10A rerep -6%, SW480 rereplic -36%, RORg inh 7.9µM* and Gal4-VP16 FLuc inconclusive.
For CCC(=O)NC(=S)Nc1ccccc1F the results were ELG1 repair inh 6%, MCF10A rerep 3%, SW480 rereplic 4%, RORg inh 13µM* and Gal4-VP16 FLuc inconclusive.
C[C@H](CO)N1C[C@H](C)[C@@H](CN(C)C(=O)Nc2ccc3c(c2)OCO3)Oc2c(NC(=O)Nc3ccc(C(F)(F)F)cc3)cccc2C1=O was read as ELG1 repair inh 10µM*, MCF10A rerep -18% and SW480 rereplic 5%.

High-throughput results (PubChem)
